Consider seven molecules from PubChem BioAssay (NCI).

This is part of a sample that, as a whole, favours compounds with a hit. Of some 83,000 tested, about 20% had one in any assay.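 Plates (96-well) were seeded with cells, treated with compound at one concentration, and incubated for 48 hours before percent growth was determined.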 Unmarked numbers belong to inactive results. The source made the active and inactive calls. The calls were made as follows: active = growth percent below 10; inactive = the rest.

Among the test systems are HCT-15 colon; HT29 colon; SNB-75 CNS; SNB-19 CNS; U251 CNS; PC-3 prostate; SK-MEL-5 melanoma; UACC-62 melanoma; LOX IMVI melanoma; SK-MEL-28 melanoma; SK-MEL-2 melanoma; EKVX NSCLC; SN12C renal; UO-31 renal; TK-10 renal; ACHN renal; CAKI-1 renal; CCRF-CEM leukemia; MOLT-4 leukemia.
What all share (assay): NCI-60 one-dose screen, 48 h (100 = growth as untreated, 0 = no growth, -100 = all killed)
Conditions in all cases: 10 µM unless noted

For the molecule `C=C1C(=O)O[C@H]2[C@H]1CC/C(CNC(=O)/C=C/c1ccc(Br)cc1)=C\CC[C@@]1(C)O[C@@H]21`, the growth was -64.2% (active) with HCT-15 colon; -74.5% (active) in the experiment on HT29 colon; 48.9% with SNB-75 CNS; 15.9% in the experiment with SNB-19 CNS; -28.3% (active) in the experiment on U251 CNS; -55.2% (active) in the experiment on PC-3 prostate. Further, the growth in the experiment with SK-MEL-5 melanoma is 28.7%; in the experiment on UACC-62 melanoma, -93.5% (active); with LOX IMVI melanoma it was -95.2% (active); in the experiment on SK-MEL-28 melanoma, -66.1% (active); in the experiment with SK-MEL-2 melanoma, -18% (active); with EKVX NSCLC it was -47.8% (active). Besides, the growth was -66.5% (active) in the experiment on SN12C renal; -98.2% (active) in the experiment with UO-31 renal; -67.9% (active) in the experiment on TK-10 renal; -58.6% (active) with ACHN renal; -91.8% (active) in the experiment on CAKI-1 renal; -2.6% (active) with CCRF-CEM leukemia. Further, the growth in the experiment with MOLT-4 leukemia is -22.7% (active).

Consider `O=C(Nc1ccc2cc3ccc(NC(=O)N4CCCCCC4)cc3nc2c1)N1CCCCCC1`, for which the growth with HCT-15 colon was -47.4% (active); in the experiment on HT29 colon, -36.2% (active); in the experiment with SNB-75 CNS, -88.4% (active); with SNB-19 CNS, 1.3% (active); in the experiment on U251 CNS it was -58.8% (active); in the experiment on PC-3 prostate, 5.93% (active). The growth in the experiment with SK-MEL-5 melanoma was -94.4% (active); in the experiment with UACC-62 melanoma, -66.6% (active); with LOX IMVI melanoma it was -85% (active); with SK-MEL-28 melanoma, -82.1% (active); in the experiment on SK-MEL-2 melanoma, -69% (active); in the experiment on EKVX NSCLC, -41% (active). Besides, the growth in the experiment on SN12C renal was -57.6% (active); with UO-31 renal, -85.4% (active); in the experiment with TK-10 renal, -62.3% (active); in the experiment with ACHN renal, -93.6% (active); in the experiment on CAKI-1 renal, -64.7% (active); in the experiment on CCRF-CEM leukemia, 8.09% (active). Further, the growth in the experiment on MOLT-4 leukemia was -21.2% (active).

With `CCCCCCCCOc1ccc(/C=N/Nc2cc(C)nc3ccc(Cl)cc23)cc1`, the growth in the experiment on HCT-15 colon is -82.3% (active); in the experiment on HT29 colon it was -55.9% (active); in the experiment on SNB-75 CNS, 52.2%; in the experiment on SNB-19 CNS it was 9.5% (active); in the experiment on U251 CNS, -61% (active); in the experiment with PC-3 prostate, -62.9% (active). The growth in the experiment with SK-MEL-5 melanoma was 96%; in the experiment with UACC-62 melanoma, 91.2%; in the experiment with LOX IMVI melanoma, -90.7% (active); with SK-MEL-28 melanoma it was 64.3%; with SK-MEL-2 melanoma it was 95.6%; with EKVX NSCLC, 55.7%. The growth is -82.4% (active) in the experiment with SN12C renal; 79.2% with UO-31 renal; -35.7% (active) with TK-10 renal; -1.15% (active) with ACHN renal; 41.6% in the experiment with CAKI-1 renal; 2.23% (active) in the experiment with CCRF-CEM leukemia. The growth in the experiment with MOLT-4 leukemia was -14.1% (active).

For the molecule `Cc1cc(C)n(Nc2nc3ccccc3[nH]c2=O)c(=O)c1C#N`, the growth is 102% in the experiment on HCT-15 colon; 110% in the experiment on HT29 colon; 79.5% in the experiment on SNB-75 CNS; 93.1% in the experiment on SNB-19 CNS; 95.4% in the experiment on U251 CNS; 94.8% with PC-3 prostate. Further, the growth in the experiment with SK-MEL-5 melanoma was 95.3%; with UACC-62 melanoma, 94.8%; in the experiment on LOX IMVI melanoma, 91.5%; with SK-MEL-28 melanoma, 104%; in the experiment with SK-MEL-2 melanoma, 108%; in the experiment with EKVX NSCLC, 88.2%. Besides, the growth is 89.8% in the experiment with SN12C renal; 78.8% in the experiment with UO-31 renal; 111% in the experiment with TK-10 renal; 94.1% in the experiment with ACHN renal; 89.9% in the experiment on CAKI-1 renal; 109% in the experiment on CCRF-CEM leukemia. Also, the growth with MOLT-4 leukemia was 96.7%.

Turning to `COC(=O)C1=C(C(=O)ONCCN(C)C)C2C=CC1(C(Cc1ccccc1)Nc1ccc(F)cc1)O2` (configuration not stated), the growth in the experiment on HCT-15 colon is 48.1%; in the experiment with HT29 colon, 75.1%; in the experiment with SNB-75 CNS it was 106%; in the experiment on SNB-19 CNS, 105%; in the experiment with U251 CNS, 100%; in the experiment with PC-3 prostate it was 105%. The growth in the experiment on SK-MEL-5 melanoma was 105%; in the experiment with UACC-62 melanoma, 90.9%; in the experiment on LOX IMVI melanoma, 96.3%; in the experiment with SK-MEL-28 melanoma, 96.1%; in the experiment on SK-MEL-2 melanoma, 97%; in the experiment with EKVX NSCLC it was 102%. The growth in the experiment with SN12C renal is 87%; in the experiment with UO-31 renal it was 81%; with TK-10 renal, 65.4%; with ACHN renal, -18.8% (active); in the experiment on CAKI-1 renal, 88%; in the experiment with CCRF-CEM leukemia, 2.02% (active). Further, in the experiment with MOLT-4 leukemia, the growth is 30.6%.

In the case of `CCNNC(=O)[C@@H]1[C@H](c2cc(OC)c(OC)c(OC)c2)c2cc3c(cc2[C@H](O)[C@H]1CO)OCO3`, the growth was 5.4% (active) with HCT-15 colon; -10% (active) with HT29 colon; 30.3% in the experiment with SNB-75 CNS; 35.6% with SNB-19 CNS; 12.7% in the experiment on U251 CNS; 12.5% in the experiment on PC-3 prostate. The growth was -38.8% (active) in the experiment with SK-MEL-5 melanoma; 50% with UACC-62 melanoma; 14.4% in the experiment with LOX IMVI melanoma; 55% with SK-MEL-28 melanoma; 21.6% in the experiment with SK-MEL-2 melanoma; 44.8% in the experiment with EKVX NSCLC. Moreover, the growth with SN12C renal was 24%; in the experiment on UO-31 renal, 42%; in the experiment on TK-10 renal, 41.6%; in the experiment on ACHN renal, 28.6%; in the experiment on CAKI-1 renal, 29.3%; in the experiment with CCRF-CEM leukemia, 14.6%. The growth in the experiment on MOLT-4 leukemia was 12.8%.

In the case of `COc1cccc(-c2nc3occn3c2-c2ccnc(NCCCNS(=O)(=O)c3cccc(F)c3)n2)c1`, the growth is 83.4% in the experiment on HCT-15 colon; 50.7% in the experiment on HT29 colon; 117% in the experiment with SNB-75 CNS; 109% in the experiment on SNB-19 CNS; 111% in the experiment on U251 CNS; 79.4% in the experiment with PC-3 prostate. Besides, the growth with SK-MEL-5 melanoma is 48.2%; in the experiment with UACC-62 melanoma it was 45.2%; with LOX IMVI melanoma, 86.5%; in the experiment on SK-MEL-28 melanoma, 89.5%; with SK-MEL-2 melanoma it was 90.2%; in the experiment on EKVX NSCLC, 79.8%. Also, the growth with SN12C renal is 87.7%; in the experiment with UO-31 renal it was 69.8%; in the experiment on TK-10 renal, 131%; with ACHN renal, 84.5%; in the experiment with CAKI-1 renal, 78.2%; with CCRF-CEM leukemia, 81.3%.
